Measured values: PubChem BioAssay AID720706 (Broad Institute, 2013)
Where “and” joins values, the source holds several entries; their conditions need not be identical. Identical values can stand only once. The campaign covered roughly 350,000 compounds. About 5,500 (1.6%) were called active. The sample holds actives, similar compounds and a random draw of the others, so the mix is not that of the screen.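 How the source made its calls: active means significant combined selectivity score with lowered wild-type GFP, culture density cut under 30%, mutant RFP and density less affected; inactive means any of these conditions unmet.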 More than one record can exist for a structure, and the calls need not agree.

test: GFP drop in mixed WT/humanized-ribosome E. coli culture – GFP/RFP fluorescence, OD600, single point, bacterial rRNA inhibitor project, primary screen (AID 720706); conditions: E. coli WT GFP vs humanized-ribosome RFP mutants, 24 h; GFP signal change (wild-type ribosome): stronger effect = lower value, DMSO median 0, no signal -100; OD600 change: measured here: OD600 growth, DMSO median 0, no signal -100; RFP signal change: measured here: RFP humanized mutant strains, DMSO median 0, no signal -100, concentration not given here

Structure (SMILES) | GFP signal change (wild-type ribosome) | OD600 change | RFP signal change
COc1ccc2c3c(n(C)c2c1)[C@H](CO)N(C(=O)Cc1ccccc1)CC31CCN(C)CC1 | 4.41% (inactive) | 5.73% | -1.31%
C=CCNc1nc(Nc2ccc(Cl)cc2)nc(OC)n1 | -33.3% (inactive) | -34% | -2.27%
COc1ccc(CCNC(=O)c2cc3sccc3n2C)cc1OC | -23.3% (active) | -13% | -7.3%
O=C(Nc1ccccc1F)N1CC(=O)N2[C@H](C1)[C@H](c1ccc(C#Cc3ccc(F)cc3)cc1)[C@@H]2CO | -2.23% (inactive) | -44.6% | 20.2%
CC(C)NC(=O)N1[C@H](C(=O)N2CCc3ccccc3C2)[C@@H](CO)[C@@H]2Cn3c(cccc3=O)[C@@H]21 | -0.919% (inactive) | -4.45% | -2.12%
CC(=O)NC(c1ccccc1)c1nc(-c2ccccc2C)cs1 (stereo not given) | 6.39% (inactive) | 1.11% | 0.505%
O=C(/C=C/c1cn(-c2ccccc2)nc1-c1ccc2c(c1)OCCO2)NCCCN1CCOCC1 | -59.2% (inactive) | -80.4% | -18.1%
COc1cccc(NC(=O)N2[C@@H]3CNC[C@H]2C3c2ccc(-c3ccncc3)cc2)c1 (stereo not given in full) | 5.32% (inactive) and -0.155% (inactive) | 9.53% and -0.49% | 1.61% and -4.31%
COc1ccc2c3c(n(C)c2c1)[C@@H](CO)N(C(C)=O)CC31CCN(Cc2ccc(Cl)cc2)CC1 | -1.69% (inactive) | -3.51% | 1.83%
CNC[C@H]1OCCCC[C@H](C)Oc2ccc(NC(=O)Nc3ccc(C(F)(F)F)cc3)cc2C(=O)N([C@H](C)CO)C[C@@H]1C | -45.6% (inactive) | -74.3% | -0.5%
COc1ccc(NC(=O)Nc2ccc3c(c2)C(=O)N([C@H](C)CO)C[C@H](C)[C@@H](CN(C)Cc2ccc(C(=O)O)cc2)OCCCC[C@H](C)O3)cc1 | -0.806% (inactive) | -1.43% | -1.16%
COc1cccc(CN2CC3(CN(Cc4ccccn4)C3)c3c([nH]c4cc(OC)ccc34)[C@@H]2CO)c1 | 0.969% (inactive) | 8.73% | 5.99%
O=C(COC(=O)c1ccc([N+](=O)[O-])o1)NC12CC3CC(CC(C3)C1)C2 | -30.1% (active) | 9.91% | 3.52%
O=C(NCC[C@H]1CC[C@@H](NC(=O)c2cnccn2)[C@H](CO)O1)Nc1ccc(Cl)cc1 | -40.4% (inactive) | -66.2% | 9.29%
COCCCNc1ccn2nc(-c3ccc(CC(C)C)cc3)cc2n1 | -26.9% (inactive) | -34.5% | 0.31%
C[C@H](O)C#Cc1ccc([C@H]2[C@H](CO)N3CCCCN(C(=O)c4ccc(F)cc4)C[C@@H]23)cc1 | 4.08% (inactive) | 14.8% | 0.514%
Cc1ccccc1-c1cc(C(=O)NCc2cccs2)n(CC2CC(c3cccnc3)=NO2)n1 (stereo not given) | -17.6% (active) | -10.9% | 5.68%
COc1ccc(CNS(=O)(=O)c2ccc(-c3cnc(C4CC4)o3)cc2)cc1 | -6.21% (inactive) | -8.89% | -0.493%
C/C=C/c1ccc(C2[C@H]3CNC[C@@H]2N3Cc2cccc(OC)c2)cc1 (stereo not given in full) | -0.328% (inactive) and 2.3% (inactive) | 8.38% and 9.5% | 6.71% and 2.48%
CCc1cccc(C)c1N1C(=O)CN(Cc2ccccc2)C1=S | 1.91% (inactive) | -44.9% | -8.39%

Structure (SMILES) | GFP signal change (wild-type ribosome) | OD600 change | RFP signal change
CCCNC(=O)C[C@H]1CC[C@H]2[C@@H](COC[C@H](O)CN2C(=O)Nc2c(C)noc2C)O1 | -3% (inactive) | 7.33% | -4.75%
COC(=O)c1c(C)oc(C)c1S(=O)(=O)NCc1ccc(Cl)cc1 | -11.3% (inactive) | -4.55% | -0.764%
Cc1cc(-c2ccc(C)c(S(=O)(=O)NC(C)Cc3ccco3)c2)on1 (stereo not given) | -34.9% (active) | -21.1% | 0.997%
O=C(C[n+]1cc(-c2ccc(Cl)c(Cl)c2)n2c1CCC2)c1cccs1 | -50.7% (active) | -21.5% | -14.4%
COc1cc(C(=O)NCC(=O)N2CC=C(c3ccccc3)CC2)cc(OC)c1OC | -28.4% (active) | -22% | 0.011%
O=C(c1cccc(F)c1)N1CCN(c2ccc([N+](=O)[O-])c3cccnc23)CC1 | -17.8% (active) | -11% | 4.41%
Cc1ccc(S(=O)(=O)CCC(=O)OCc2ccccc2)cc1 | 0.84% (inactive) | 1.2% | 2.56%
O=C(O)c1ccc(-n2nc(-c3ccccc3)c3ccccc3c2=O)cc1 | 2.07% (inactive) | -9.56% | -1.61%
O=C1COc2ccc(C(=O)COC(=O)C3CC(O)CN3S(=O)(=O)c3ccc(Cl)cc3)cc2N1 (stereo not given) | -11.8% (inactive) | -8.3% | 1.61%
C=C(C)COc1ccc(-c2ncncc2-c2ccc(OC)cc2)c(O)c1 | -11.6% (inactive) | -10.7% | -1.31%
C[C@@H]1CN(C)C(=O)c2cc([N+](=O)[O-])ccc2O[C@@H]1CN(C)C(=O)OC(C)(C)C | -2.71% (inactive) | 7.21% | -0.0835%
CN(C)CCCNC(=O)C[C@H]1C=C[C@@H](NC(=O)Cc2cccnc2)[C@H](CO)O1 | -1.21% (inactive) | 6.35% | -1.98%
CCCNC(=O)N(C)C[C@@H]1Oc2ncc(-c3cccc(C#N)c3)cc2C(=O)N([C@@H](C)CO)C[C@@H]1C | 5.65% (inactive) | 14.1% | -4.23%
C[C@@H]1CN([C@@H](C)CO)C(=O)CCCn2nncc2CO[C@H]1CN(C)C(=O)Nc1ccc(C(F)(F)F)cc1 | -16.6% (active) and -54% (inactive) | -10.2% and -56.3% | 5.18% and -10.9%
O=C(C1CCCC1)N1CC(=O)N2[C@@H](CO)[C@H](c3ccc(C#CC4CCCC4)cc3)[C@@H]2C1 | -40.8% (inactive) | -65.7% | 1.78%
c1ccc(C(=NNc2nc3ccccc3s2)c2ccccn2)cc1 | -3.87% (inactive) | -7.96% | 1.5%
O=C(C1CCCCC1)N1CC(=O)N2[C@H](CO)[C@H](c3ccc(-c4ccccc4F)cc3)[C@H]2C1 | -9.7% (inactive) | -39.9% | 0.225%
Cc1ccccc1NC(=O)c1cc(S(=O)(=O)Nc2cccc(C(=O)O)c2)ccc1Cl | 9.89% (inactive) | 8.39% | -0.677%
Cc1nnc(SCC(=O)Nc2cccc(N)c2)n1-c1ccccc1 | 6.38% (inactive) | 12% | 4.46%
O=S(=O)(Cc1ccccc1)N1CCCCN2[C@@H](CO)[C@H](c3ccc(-c4ccccc4)cc3)[C@@H]2C1 | -9.68% (inactive) | -41.9% | 18.6%
